Screens deposited in PubChem BioAssay by several laboratories.
This is a sample that favours compounds with a hit; in the whole collection about 22% have one here.
CYP2C19 inh = blocks human cytochrome P450 2C19; P33261; CYP2C19 Supersomes, luciferin-H EGE luminescence, 30 min; 96,000 tested, 21% active; inhibition, % at 5 µM;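 active means CYP2C19 inhibition above a set limit at 5 µM in the primary screen, cut at about 50% in these data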;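 further: plate controls were negative control wells for no effect and 2.5 mM tranylcypromine positive control for full effect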
Target sequence (P33261 whole entry, looked up): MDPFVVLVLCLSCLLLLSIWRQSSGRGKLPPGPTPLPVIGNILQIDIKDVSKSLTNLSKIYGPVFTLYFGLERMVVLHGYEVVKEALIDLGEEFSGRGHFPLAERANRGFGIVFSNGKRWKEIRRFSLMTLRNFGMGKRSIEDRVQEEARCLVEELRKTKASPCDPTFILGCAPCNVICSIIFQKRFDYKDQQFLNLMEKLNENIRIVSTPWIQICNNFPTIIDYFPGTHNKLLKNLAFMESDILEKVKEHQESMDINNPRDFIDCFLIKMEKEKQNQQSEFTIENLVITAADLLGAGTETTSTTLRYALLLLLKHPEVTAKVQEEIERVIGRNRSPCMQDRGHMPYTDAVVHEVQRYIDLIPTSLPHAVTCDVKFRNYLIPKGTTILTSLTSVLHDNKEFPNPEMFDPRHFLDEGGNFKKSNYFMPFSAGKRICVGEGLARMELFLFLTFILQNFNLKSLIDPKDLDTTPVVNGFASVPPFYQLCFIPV
CYP2C19 activ = increases human CYP2C19 enzyme activity; P33261; recombinant CYP2C19, luciferin-H EGE luminescence; active compounds read high; 0 = fully inhibited enzyme, 1 = untreated enzyme; activation factor at 5 µM; 96,000 tested, under 10 active;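 active means activation factor of at least 2 at 5 µM in the primary screen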;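 further: 0 = wells with 2.5 mM tranylcypromine and 1 = vehicle-only wells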
CYP2C9 activ = increases human cytochrome P450 2C9 activity; P11712; recombinant CYP2C9, luciferin-H conversion, luminescence; active compounds read high; factor 1 = untreated enzyme, 0 = blocked; activation factor at 5 µM; 96,000 tested, 1.4% active; AID 1024;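 active means activation factor of 2 or more for CYP2C9 at a 5 µM dose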;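 further: 0 = sulfaphenazole-blocked wells and 1 = vehicle-only wells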
Measles CPE = protection of cells from measles virus; Measles virus-infected cells, CPE protection, absorbance; protection (pct of control), % at 4 µM; 140,000 tested, 1.5% active; in the data active means protection mostly above about 24%, no sharp cut-off; inactive means mostly below about 26%
CYP2C9 inh = blocks human cytochrome P450 2C9. inhibition, % at 5 µM. P11712. CYP2C9 Supersomes, luciferin-H conversion, luminescence. 96,000 tested, 20% active;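 active means blocking of liver enzyme CYP2C9 beyond about 50% at 5 µM, limit read from the data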
* = called active by the depositor; x = not tested or not shown.

SMILES	CYP2C19 inh	CYP2C19 activ	CYP2C9 activ	Measles CPE	CYP2C9 inh
CCOC(=O)C(/C(C)=N/NC(=O)c1ccccc1[N+](=O)[O-])C(C)C (stereo not drawn)	44	0.6	0.8	36	21
Cc1c(Cl)cccc1NC(=O)CN1CCC(C(O)(c2ccccc2)c2ccccc2)CC1	1	1	0.3	17	70*
O=C(O)CS(=O)(=O)CC(=O)O	-3	1	0.9	11	14
COc1ccc(C2Nc3ccccc3C(=O)N2Cc2ccco2)cc1COc1ccccc1F (stereo not drawn)	90*	0.1	0	3	99*
COc1ccccc1NC(=O)c1cc2n(n1)C(C(F)(F)F)CC(c1ccc3c(c1)OCO3)N2 (stereo not drawn)	81*	0.2	0.2	4	75*
CCOC(=O)c1c(NC(=O)C2CCCO2)sc(C(N)=O)c1C (stereo not drawn)	x	x	x	11	x
COc1cccc(CNc2ccc(N3CCCCC3)cc2)c1OC	80*	0.2	2.5*	11	-150
CC1CCCCN1CCNC(=O)C1CCN(S(=O)(=O)c2cccc3cccnc23)CC1 (stereo not drawn)	17	0.8	0.9	8	8
Cc1ccc(C)c(NC(=O)c2ccc(N(C)S(C)(=O)=O)cc2)c1	14	0.9	0.5	10	51*
COc1cc(CNC2CCCC2)cc(OC)c1OC	-2	1	1.1	3	-13
COc1ccc(C=O)cc1COc1ccc(C)cc1[N+](=O)[O-]	16	0.8	0.9	24	12
CCN(CC)S(=O)(=O)c1cccc(C(=O)Nc2nc3cc4c(cc3s2)OCCO4)c1	38	0.6	0.3	9	67*
COC(=O)c1cccc(NC(=O)/C=C/c2ccc3c(c2)OCO3)c1	x	x	x	1	x
CC(C)n1c(C(=O)OCC(=O)NCc2ccc3c(c2)OCO3)cc2sccc21	42	0.6	0.1	3	86*
O/N=C\c1ccc(-c2ccccc2)o1	x	x	x	31*	x
CC1=C(C(=O)Nc2ccccc2)C(c2ccncc2)C(C#N)=C(SCC(=O)Nc2ccccc2)N1 (stereo not drawn)	84*	0.2	0.2	8	80*
CC1(C)NC(=O)N(CC(O)COc2ccccc2-c2ccccc2)C1=O (stereo not drawn)	99*	0	0.1	15	87*
COc1ccc(OCCC(=O)NC2=NCCS2)cc1	76*	0.2	1.2	1	-18
CCOc1ccc(C2Sc3ccccc3NC3=C2C(=O)OC3)cc1 (stereo not drawn)	68*	0.3	0.4	8	56*
COC(=O)C(C(=O)Nc1ccccc1C)C1CCCC1 (stereo not drawn)	64*	0.4	0.9	6	9
Cc1nc2ccccc2c(=O)n1NC(=O)c1ccco1	x	x	x	6	x
O=C(O)c1cc(S(=O)(=O)N2CCCCCC2)ccc1Cl	-13	1.1	1.1	26	-15
CC(C)COC(=O)n1c(SCC(=O)N(C)C)nc2ccccc21	65*	0.4	0.2	9	78*
Cc1ccc(C)c(N(Cc2ccccc2F)S(C)(=O)=O)c1	x	x	x	9	x
CCOC(=O)C1=C(C)NC(=O)NC1C (stereo not drawn)	-5	1.1	1.1	21	-5
SMILES	CYP2C19 inh	CYP2C19 activ	CYP2C9 activ	Measles CPE	CYP2C9 inh
Cc1cc(C)nc(N/N=C/C2=C(N3CCOCC3)C(=C/c3ccccc3)/CC2)n1	x	x	x	31	x
COc1cccc(CN(Cc2ccco2)C(c2ccc(F)cc2)c2nnnn2C(C)(C)C)c1 (stereo not drawn)	44	0.6	0.5	12	51*
CC(/C=C/c1cccc([N+](=O)[O-])c1)=N/NC(=O)c1cccnc1	x	x	x	27	x
COc1ccc2c(c1)CC/C(=C\c1ccc(OC)c(Cn3cccn3)c1)C2=O	97*	0	0.1	12	91*
COc1ccc(OC)c(-c2cn(S(=O)(=O)c3ccccc3)nc2N)c1	22	0.8	0.7	3	31
Cc1ccc(SCCNC(=S)Nc2cc(C)cc(C)c2)cc1	51*	0.5	0.9	27	8
CCOc1ccc(NC(=O)Nc2cc(C)ccc2F)cc1	75*	0.3	0.9	5	14
CCOc1ccc(CNC(=S)N/N=C\c2ccc([N+](=O)[O-])cc2)cc1	31	0.7	0.7	2	30
COc1ccc(C(=O)c2ccccc2)cc1Br	50	0.5	2.2*	4	-119
Cc1cc(C)nc(-n2ncc3c2CC(c2ccccc2C)CC3=O)n1 (stereo not drawn)	x	x	x	23	x
Cc1ccc(-n2nnc3c(SCC(=O)NCC4CCCO4)ncnc32)cc1 (stereo not drawn)	45	0.6	0.4	15	64*
Clc1ccc2scc(CN3CCCCC3)c2c1	x	x	x	18	x
O=C(Nc1ccccc1)C(=O)Nc1ccccn1	30	0.7	0.8	27*	22
CC(C)N(C(=O)N1CCC(c2nc(-c3ccncc3)no2)CC1)C(C)C	66*	0.3	0.7	23	28
COC(=O)c1ccccc1NS(=O)(=O)c1ccc(F)cc1	x	x	x	5	x
Cc1ccc(CNC(=O)c2ccc(NC(=O)CCS(=O)(=O)c3cccs3)cc2)cc1	-3	1	0.7	10	30
Cc1ccc(NC2CC(=O)N(CCc3ccccc3)C2=O)cc1 (stereo not drawn)	64*	0.4	1	24	0
O=C(O)C1CC=CCC1C(=O)N1CCc2ccccc21 (stereo not drawn)	x	x	x	4	x
O=C1NC(c2ccccc2)=C(c2nc3ccccc3s2)C(c2ccc(F)cc2)N1 (stereo not drawn)	55*	0.5	0.5	7	50*
Clc1ccc(Nc2nc(-c3cccnc3)cs2)cc1	83*	0.2	0.9	16	6
O=C(Cn1nnc(-c2ccc(S(=O)(=O)N3CCCC3)cc2)n1)NCC1CCCO1 (stereo not drawn)	26	0.7	0.3	6	70*
Cc1sc(NC(=O)Cc2ccc3c(c2)OCO3)nc1-c1ccc2c(c1)CCN2C(=O)c1cccc(F)c1	x	x	x	53*	x
CSc1nc(NC(C)(C)C)nc(N2CCOCC2)n1	x	x	x	12	x
Cc1ccc2c(c1)N(CC(=O)N1CCc3ccccc3C1)C(=O)CO2	84*	0.2	0.8	15	25
CCn1cc(C(=O)NCc2ccccn2)c(=O)c2cc(S(=O)(=O)N3CCCCC3)ccc21	10	0.9	0.5	10	48
CC(=O)Nc1c(Br)cc(N2C(=O)CCC2=O)cc1Br	x	x	x	1	x
O=C(Nc1ccc2c(c1)OCCO2)c1ccc(Cl)c([N+](=O)[O-])c1	x	x	x	20*	x
Cc1ccc(C)c(OCC(=O)Nc2ccc3c(c2)OCO3)c1	22	0.8	0.7	8	27
